Assay results as given in PubChem BioAssay (NCATS).
Results filed as inconclusive are left out. Entries that show only a call come without a potency. Calls of active or inactive are those of the source. Calls follow the shape of the dose curve; as a rule, active = well fitted curve in the direction sought with a large enough effect; inconclusive = small, poorly fitted or top-dose-only effect, or another doubt; inactive = no such curve, though single readings can be large; an effect the other way counts as inactive or inconclusive.

These molecules were tested against Aldehyde dehydrogenase, mitochondrial (Homo sapiens) (UniProt P05091) (assay: qHTS for Inhibitors of the Aldehyde Dehydrogenase Family (ALDH2) Primary screen (AID 2061308; also: nearly all actives have a fitted effect of over 55% in size)). Settings: ALDH2 enzyme inhibition qHTS, 1536-well; series mostly up to 56 µM.

Structure (SMILES)	Potency
O=C(Nc1cccc(-c2nn3c(=O)cc(N4CCNCC4)nc3s2)c1)c1ccon1	inactive
CC(=O)Nc1sc2c(c1-c1ccc3nsnc3c1)CCNC2	inactive
COc1cccc(C2=Nn3c(nnc3-c3ccccc3O)SC2)c1	inactive
Cc1ccc(OCCn2c(CCNC(=O)C3CC3)nc3ccccc32)cc1	inactive
S=C(Nc1ccc(Cl)c(Cl)c1)Nc1nnc(-c2ccncc2)s1	inactive
CN(C)c1cccc(NS(=O)(=O)c2ccc(NC(=O)Cc3ccc(Cl)c(Cl)c3)cc2)c1	inactive
CCOc1ccc(C(=O)Oc2ccc(-c3nc4ccccc4[nH]3)cc2)cc1Cl	inactive
Cc1ccc(N2CCC(CNc3nc(-c4ccccc4C(C)C)ncc3F)CC2)cn1	inactive
Cc1ccccc1OC1=NS(=O)(=O)c2ccccc21	inactive
CCOc1ccc(CCNC(=O)c2cc3sccc3n2CCc2ccccc2)cc1OCC	inactive
COCCNc1nc(C)nc2c1nc(-c1ccccc1)n2CCN(C)C	inactive
CC(=O)Nc1sc2c(c1-c1ccc3c(c1)OCCO3)CCNC2	inactive
C[C@H](Oc1cc(-n2cnc3ccc(CN4CCN(C)CC4)cc32)sc1C(N)=O)c1ccccc1C(F)(F)F	inactive
Cc1ccc(-c2cc(C(=O)NCc3ccc(S(N)(=O)=O)cc3)c3ccccc3n2)cc1C	inactive
Cc1noc(C)c1C(=O)N1CCC2(CCCN(C(c3ccccc3)c3ccccc3)C2)CC1	inactive
CCc1ccc(NC(=O)c2cnn3c(C)cc(-c4ccccc4)nc23)cc1	inactive
C[C@@H]1O[C@@H](O[C@H]2[C@H](O[C@H]3CC[C@@]4(C)C(CC[C@]5(C)C4C=C[C@]46OC[C@@]7(CCC(C)(C)C[C@H]74)[C@@H](O)C[C@]65C)[C@]3(C)CO)O[C@H](CO)[C@@H](O)[C@@H]2O[C@@H]2O[C@H](CO)[C@@H](O[C@@H]3O[C@@H](C)[C@H](O)[C@@H](O)[C@H]3O)[C@H](O)[C@H]2O)[C@H](O)[C@H](O)[C@H]1O (stereo not given in full)	inactive
O=S(=O)(Nc1ccc2ccccc2c1)c1ccc(NCc2ccc(Br)cc2O)cc1	inactive
COc1ccc(C2Nc3ccccc3C(=O)N2Cc2ccncc2)cc1COc1c(C)cc(NC(C)=O)cc1C (stereo not given)	inactive
O=[N+]([O-])c1ccc(-c2nc(Nc3ccc(F)c(F)c3)c3ccccc3n2)cc1	inactive

Structure (SMILES)	Potency
Cc1cc2c(s1)c1cnn(Cc3cccc(Cl)c3F)c(=O)c1n2C	inactive
Cc1ccc(C2=NN(CC(=O)NCCc3ccccc3)C(=O)C2)cc1	inactive
CC(=O)Nc1ccccc1NC(=O)c1cnn2c(C)cc(C)nc12	inactive
Cc1ccc(C)c(OC2=NS(=O)(=O)c3ccccc32)c1	inactive
Cc1cc(NC(=S)N2CCN(c3cccc(C(F)(F)F)c3)CC2)nc2ccccc12	inactive
Cc1nc2ccccn2c1C(O)(c1ccccc1)c1ccccc1	inactive
COc1ccc(C2c3c(ncn(CCN4CCOCC4)c3=N)Oc3ccc4ccccc4c32)cc1 (stereo not given)	inactive
Fc1ccc(Nc2nc(-c3ccncc3F)nc3ccccc23)cc1F	inactive
Cc1cc(C)nc(NC(=S)N2CCN(c3ccc(C(F)(F)F)cc3[N+](=O)[O-])CC2)c1	inactive
CC1=C(C(=O)Nc2ccc(Cl)cc2)C(c2ccccc2Br)N=C(Nc2nc3ccccc3o2)N1 (stereo not given)	inactive
Cc1ccc(CNc2nc(-c3ccccc3C(F)(F)F)nc3ccccc23)s1	inactive
Cc1cccc(Cn2ncc3c4sc(C)cc4n(C)c3c2=O)c1	inactive
O=S(=O)(c1ccc2c(c1)OCCCO2)N1CCN(S(=O)(=O)c2c(F)cccc2F)CC1	inactive
Brc1ccccc1-c1nc(NCc2ccc(-c3cccnc3)cc2)c2ccccc2n1	inactive
Cc1cc2c(s1)c1cnn(Cc3c(F)ccc(C)c3F)c(=O)c1n2C	inactive
COc1ccc(OC)c(C2=Nn3c(nnc3-c3cc(OC)ccc3OC)SC2)c1	inactive
COc1cc(OC)c2c(c1)OC(=O)CC2c1ccc2c(c1)OCO2 (stereo not given)	inactive
CCCCCCNC(=O)Nc1nnc(-c2ccncc2)s1	inactive
Cc1nc(C)c(-c2ccc3ncnc(N(C)Cc4sccc4C)c3c2)s1	inactive
O=C(OCC#CCSc1nnc(-c2cccc3ccccc23)o1)c1ccsc1	inactive

What follows are molecules tested against Retinaldehyde dehydrogenase 3 (Homo sapiens) (UniProt P47895) (assay: qHTS for Inhibitors of the Aldehyde Dehydrogenase Family (ALDH1A3) Primary screen (AID 2061315)). Settings: ALDH inhibition qHTS; series mostly up to 56 µM.

Structure (SMILES)	Potency
O=C(Nc1cccc(-c2nn3c(=O)cc(N4CCNCC4)nc3s2)c1)c1ccon1	inactive
CC(=O)Nc1sc2c(c1-c1ccc3nsnc3c1)CCNC2	inactive
COc1cccc(C2=Nn3c(nnc3-c3ccccc3O)SC2)c1	inactive
Cc1ccc(OCCn2c(CCNC(=O)C3CC3)nc3ccccc32)cc1	inactive
S=C(Nc1ccc(Cl)c(Cl)c1)Nc1nnc(-c2ccncc2)s1	inactive
CN(C)c1cccc(NS(=O)(=O)c2ccc(NC(=O)Cc3ccc(Cl)c(Cl)c3)cc2)c1	inactive
CCOc1ccc(C(=O)Oc2ccc(-c3nc4ccccc4[nH]3)cc2)cc1Cl	inactive
Cc1ccc(N2CCC(CNc3nc(-c4ccccc4C(C)C)ncc3F)CC2)cn1	inactive
Cc1ccccc1OC1=NS(=O)(=O)c2ccccc21	inactive
CCOc1ccc(CCNC(=O)c2cc3sccc3n2CCc2ccccc2)cc1OCC	inactive
COCCNc1nc(C)nc2c1nc(-c1ccccc1)n2CCN(C)C	inactive
CC(=O)Nc1sc2c(c1-c1ccc3c(c1)OCCO3)CCNC2	inactive
C[C@H](Oc1cc(-n2cnc3ccc(CN4CCN(C)CC4)cc32)sc1C(N)=O)c1ccccc1C(F)(F)F	inactive
Cc1ccc(-c2cc(C(=O)NCc3ccc(S(N)(=O)=O)cc3)c3ccccc3n2)cc1C	inactive
Cc1noc(C)c1C(=O)N1CCC2(CCCN(C(c3ccccc3)c3ccccc3)C2)CC1	inactive
CCc1ccc(NC(=O)c2cnn3c(C)cc(-c4ccccc4)nc23)cc1	inactive
C[C@@H]1O[C@@H](O[C@H]2[C@H](O[C@H]3CC[C@@]4(C)C(CC[C@]5(C)C4C=C[C@]46OC[C@@]7(CCC(C)(C)C[C@H]74)[C@@H](O)C[C@]65C)[C@]3(C)CO)O[C@H](CO)[C@@H](O)[C@@H]2O[C@@H]2O[C@H](CO)[C@@H](O[C@@H]3O[C@@H](C)[C@H](O)[C@@H](O)[C@H]3O)[C@H](O)[C@H]2O)[C@H](O)[C@H](O)[C@H]1O (stereo not given in full)	inactive
O=S(=O)(Nc1ccc2ccccc2c1)c1ccc(NCc2ccc(Br)cc2O)cc1	inactive
COc1ccc(C2Nc3ccccc3C(=O)N2Cc2ccncc2)cc1COc1c(C)cc(NC(C)=O)cc1C (stereo not given)	inactive
O=[N+]([O-])c1ccc(-c2nc(Nc3ccc(F)c(F)c3)c3ccccc3n2)cc1	inactive

Structure (SMILES)	Potency
Cc1cc2c(s1)c1cnn(Cc3cccc(Cl)c3F)c(=O)c1n2C	inactive
Cc1ccc(C2=NN(CC(=O)NCCc3ccccc3)C(=O)C2)cc1	inactive
CC(=O)Nc1ccccc1NC(=O)c1cnn2c(C)cc(C)nc12	inactive
Cc1ccc(C)c(OC2=NS(=O)(=O)c3ccccc32)c1	inactive
Cc1cc(NC(=S)N2CCN(c3cccc(C(F)(F)F)c3)CC2)nc2ccccc12	inactive
Cc1nc2ccccn2c1C(O)(c1ccccc1)c1ccccc1	inactive
COc1ccc(C2c3c(ncn(CCN4CCOCC4)c3=N)Oc3ccc4ccccc4c32)cc1 (stereo not given)	inactive
Fc1ccc(Nc2nc(-c3ccncc3F)nc3ccccc23)cc1F	inactive
Cc1cc(C)nc(NC(=S)N2CCN(c3ccc(C(F)(F)F)cc3[N+](=O)[O-])CC2)c1	inactive
CC1=C(C(=O)Nc2ccc(Cl)cc2)C(c2ccccc2Br)N=C(Nc2nc3ccccc3o2)N1 (stereo not given)	inactive
Cc1ccc(CNc2nc(-c3ccccc3C(F)(F)F)nc3ccccc23)s1	inactive
Cc1cccc(Cn2ncc3c4sc(C)cc4n(C)c3c2=O)c1	inactive
O=S(=O)(c1ccc2c(c1)OCCCO2)N1CCN(S(=O)(=O)c2c(F)cccc2F)CC1	inactive
Brc1ccccc1-c1nc(NCc2ccc(-c3cccnc3)cc2)c2ccccc2n1	inactive
Cc1cc2c(s1)c1cnn(Cc3c(F)ccc(C)c3F)c(=O)c1n2C	inactive
COc1ccc(OC)c(C2=Nn3c(nnc3-c3cc(OC)ccc3OC)SC2)c1	inactive
COc1cc(OC)c2c(c1)OC(=O)CC2c1ccc2c(c1)OCO2 (stereo not given)	inactive
CCCCCCNC(=O)Nc1nnc(-c2ccncc2)s1	inactive
Cc1nc(C)c(-c2ccc3ncnc(N(C)Cc4sccc4C)c3c2)s1	inactive
O=C(OCC#CCSc1nnc(-c2cccc3ccccc23)o1)c1ccsc1	inactive
